Source: PubChem BioAssay (NCI)
The panel holds about 79,000 compounds, 15% with a hit somewhere; the sample as a whole holds those more often. Unmarked numbers belong to inactive results. Calls of active or inactive are those of the source. No stated cut-off is given here; in the data, active means growth inhibition above about 70%; inactive means the rest.

Experiments:
[1] = NCI Yeast Anticancer Drug Screen. Data for the rad50 strain (AID 155);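 further: 0% = growth of vehicle-only cultures of the same strain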; conditions: S. cerevisiae rad50 strain growth inhibition, active compounds read high
Summary of the method: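 Cells are treated with compound, grown, and their growth is then scored against vehicle-only cultures of the same repair-deficient yeast strain.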

[2] = NCI Yeast Anticancer Drug Screen. Data for the mec2-1 strain (AID 157); conditions: S. cerevisiae mec2-1 strain, active compounds read high
Summary of the method: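 Using mec2-1 yeast: add compound, measure growth, express inhibition versus vehicle-treated cultures.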

[3] = NCI Yeast Anticancer Drug Screen. Data for the sgs1 mgt1 strain (AID 161);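 further: 0% = growth of cultures given vehicle only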; conditions: S. cerevisiae sgs1 mgt1 strain, active compounds read high
Summary of the method: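 Yeast cells carrying a defined DNA-repair defect were exposed to test compounds. Growth inhibition was measured relative to vehicle-treated controls.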

[4] = NCI Yeast Anticancer Drug Screen. Data for the cln2 rad14 strain (AID 165);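 further: 0% = growth equal to vehicle treated cultures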; conditions: S. cerevisiae cln2 rad14 strain, active compounds read high
Summary of the method: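 Yeast strain cln2 rad14, bearing defects in cell cycle control and DNA repair, serves as the test system; values reflect growth inhibition compared with vehicle.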

[5] = NCI Yeast Anticancer Drug Screen. Data for the bub3 strain (AID 167); conditions: S. cerevisiae bub3 mutant strain, active compounds read high
Summary of the method: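 Part of a panel of yeast mutants defective in DNA damage repair or cell cycle regulation. Each strain is grown with compound, and inhibition is calculated relative to solvent-treated cultures.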

[6] = NCI Yeast Anticancer Drug Screen. Data for the mlh1 rad18 strain (AID 175); conditions: S. cerevisiae mlh1 rad18 strain growth inhibition, active compounds read high
Summary of the method: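 Steps: expose repair-defective yeast to compound; measure growth; express inhibition against vehicle-treated controls.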

[7] = at 5.0 µM (retest, dose inferred, filed as 0.5)
[8] = at 50.0 µM (retest, dose inferred, filed as 5.0)

Row | SMILES | growth inhibition [1, 7] | growth inhibition [1, 8] | growth inhibition ([1]; at 50.0 µM) | growth inhibition [2, 7] | growth inhibition [2, 8] | growth inhibition ([2]; at 50.0 µM) | growth inhibition [3, 7] | growth inhibition [3, 8] | growth inhibition ([3]; at 50.0 µM) | growth inhibition [4, 7] | growth inhibition [4, 8] | growth inhibition ([4]; at 50.0 µM) | growth inhibition [5, 7] | growth inhibition [5, 8] | growth inhibition ([5]; at 50.0 µM) | growth inhibition [6, 7] | growth inhibition [6, 8] | growth inhibition ([6]; at 50.0 µM)
1 | C/C(=N/NC(N)=S)c1ccc(Cl)cc1 | 9% | 94% (active) | 96.5% (active) | -17% | 89% (active) | 97.1% (active) | 5% | 93% (active) | 94% (active) | -10% | 92% (active) | 92.5% (active) | 41% | 94% (active) | 95.3% (active) | 8% | 96% (active) | 97.2% (active)
2 | CC1CCC2(OC1)OC1C(O)C3C4CCC5CC(OC6OC(CO)C(OC7OC(CO)C(O)C(OC8OCC(O)C(O)C8O)C7OC7OC(CO)C(O)C(OC8OC(CO)C(O)C(O)C8O)C7O)C(O)C6O)C(O)CC5(C)C4CCC3(C)C1C2C (configuration not stated) | 95% (active) | 99% (active) | 93.2% (active) | 97% (active) | 99% (active) | 94% (active) | 93% (active) | 99% (active) | 93.8% (active) | 72% (active) | 99% (active) | 92.3% (active) | 97% (active) | 99% (active) | 93.2% (active) | 96% (active) | 98% (active) | 88% (active)
3 | CC12CCC(=O)C=C1CCC1C2CCC2(C)C(O[Si](C)(C)OC3CCC4C5CCC6=CC(=O)CCC6(C)C5CCC34C)CCC12 (configuration not stated) | 3% | 44% | 98.8% (active) | -12% | 16% | 98.7% (active) | 0% | 37% | 95.8% (active) | 1% | 33% | 58.4% | -1% | 0% | 97.1% (active) | 6% | 53% | 96.8% (active)
4 | CC(=O)c1cc(CN(CCCl)CCCl)c(O)c(CN(CCCl)CCCl)c1O | 5% | 12% | 90.5% (active) | -13% | 14% | 77.7% (active) | 10% | 34% | 96.2% (active) | 4% | 6% | 63.1% | 3% | 6% | 78.6% (active) | -4% | 45% | 89.5% (active)
5 | N#CS.[Ag] | 11% | 97% (active) | 60.8% | 10% | 98% (active) | 91.7% (active) | 15% | 98% (active) | 75.2% (active) | 27% | 98% (active) | 32.7% | 25% | 98% (active) | 89.5% (active) | -1% | 97% (active) | 89% (active)
6 | C=C1C(C)C2C(Cc3ccccc3)NC(=O)C23C(OC(C)=O)/C=C/C(C)(O)CC(C)C/C=C/C3C1O (configuration not stated) | 85% (active) | 98% (active) | 91.5% (active) | 94% (active) | 99% (active) | 92.5% (active) | 86% (active) | 99% (active) | 91.5% (active) | 86% (active) | 97% (active) | 90.7% (active) | 92% (active) | 99% (active) | 90.9% (active) | 95% (active) | 99% (active) | 89.4% (active)
7 | [pH]1p2[pH]p3p1p3[pH]2.c1cc[c]([Ge]([c]2ccccc2)[c]2ccccc2)cc1.c1cc[c]([Ge]([c]2ccccc2)[c]2ccccc2)cc1.c1cc[c]([Ge]([c]2ccccc2)[c]2ccccc2)cc1 | 10% | 82% (active) | 2.35% | 20% | 74% (active) | 59.3% | 18% | 78% (active) | 4.75% | 8% | 44% | 37.8% | 9% | 66% | -1% | 19% | 71% (active) | 18.4%
8 | O=[N+]([O-])c1ccc(C2C3CC4C(OOC42)C3I)cc1 (configuration not stated) | 0% | 20% | 23.5% | 0% | 9% | 18.1% | -4% | 12% | 32.8% | -1% | -7% | -27.4% | 28% | 98% (active) | 97.2% (active) | 0% | 27% | 31.4%
9 | Oc1cc(Cl)c(Cl)cc1Cl.[Cu+2] | 78% (active) | 96% (active) | 99% (active) | 45% | 98% (active) | 98.9% (active) | 48% | 70% (active) | 99.3% (active) | 21% | 98% (active) | 97.7% (active) | 97% (active) | 97% (active) | 99% (active) | 91% (active) | 97% (active) | 99.2% (active)
10 | CC(=O)[O-].CC(=O)[O-].O=C(N/N=C/c1cc(Cl)cc(Cl)c1[OH2+])c1ccncc1.[Zn+2] | 4% | 9% | 31% | -1% | 11% | 48.4% | 7% | 30% | 60.8% | 0% | -4% | 38% | 1% | 10% | 32.6% | 2% | 11% | 70% (active)
11 | N#CC(C#N)=Cc1c(O)ccc2ccccc12 | 15% | 76% (active) | 78.5% (active) | -2% | 45% | 51.3% | 2% | 32% | 66% | 18% | 48% | 61.2% | 10% | 62% | 68% | 19% | 81% (active) | 81.5% (active)
12 | Cc1ccc([NH-])cc1C.Cc1ccc([NH-])cc1C.[Cl][Pt+2][Cl] | 4% | 21% | 34.2% | -1% | 9% | 19.8% | 5% | 58% | 62.5% | -8% | 12% | -32.4% | -8% | 4% | 10.8% | 6% | 49% | 81.5% (active)
13 | CCOP(=O)(OCC)C(O)c1ccccc1Cl (configuration not stated) | 7% | 4% | 38.4% | 7% | 4% | -4.1% | 3% | 17% | 9.15% | -5% | 1% | 35.5% | -5% | -6% | 17.2% | 7% | 22% | 2.9%
14 | O=c1cccc(C2CC(CO)C3CCCCN3C2)[nH]1 (configuration not stated) | 1% | -1% | 69.3% | 1% | -2% | 91.8% (active) | 2% | 1% | 57.5% | -8% | -12% | 37.3% | 3% | 2% | 53.2% | -2% | -3% | -50.8%
15 | [Cl][Sn]([CH2]c1ccccc1)([CH2]c1ccccc1)[CH2]c1ccccc1 | 99% (active) | 98% (active) | 99% (active) | 100% (active) | 99% (active) | 99.2% (active) | 100% (active) | 99% (active) | 99.3% (active) | 99% (active) | 98% (active) | 98.7% (active) | 99% (active) | 99% (active) | 98.5% (active) | 99% (active) | 99% (active) | 99% (active)
16 | S=P(OC1CC2CCC1C2)(c1ccccc1)c1ccccc1 (configuration not stated) | 83% (active) | 98% (active) | -15.2% | 90% (active) | 99% (active) | 4.1% | 86% (active) | 97% (active) | -0.75% | 87% (active) | 98% (active) | 30.4% | 88% (active) | 97% (active) | -10.6% | 91% (active) | 99% (active) | 1.2%
17 | Nc1nc(N)c(-c2ccc(Cl)c(Cl)c2)c(COc2cccc(CNS(=O)(=O)c3cccc(S(=O)(=O)F)c3)c2)n1 | -6% | 92% (active) | 89.5% (active) | -4% | 70% (active) | 92.4% (active) | -1% | 85% (active) | 66.2% | -15% | 60% | 77.2% (active) | -4% | 62% | 88.8% (active) | -3% | 83% (active) | 96.3% (active)
18 | COC(C)(C)[CH]([Hg][Cl])n1ccccc1=O (configuration not stated) | 99% (active) | 99% (active) | 99.3% (active) | 99% (active) | 100% (active) | 99.4% (active) | 99% (active) | 99% (active) | 99.3% (active) | 98% (active) | 99% (active) | 99.2% (active) | 99% (active) | 99% (active) | 99.1% (active) | 98% (active) | 98% (active) | 99.3% (active)
19 | CC(C)C1(NC(=O)C2CC3c4cccc5[nH]cc(c45)CC3N(C)C2)OC2(O)C3CCCN3C(=O)C(Cc3ccccc3)N2C1=O (configuration not stated) | -26% | 94% (active) | 86.2% (active) | -2% | 96% (active) | 90.8% (active) | -10% | 92% (active) | 86.7% (active) | 1% | 96% (active) | 84.3% (active) | 30% | 96% (active) | 86.3% (active) | 4% | 97% (active) | 83.4% (active)
